# Reference: the supplement of paper PMC12067093, “Discovery and optimisation of a covalent ligand for TRIM25 and its application to targeted protein ubiquitination” (Chemical Science, 2025)
# Of roughly 21,000 targets only a part is listed; those with the largest changes were picked by preference.
# Compound: Cc1cc(ccc1-c1ccccc1)C(=O)N1CCCN(CC1)C(=O)CCl [compound 10]
# Test: probe-labelled cysteine peptide fold change vs DMSO (competition) (log2 fold change); higher = less target engagement (more negative = stronger competition)
# Settings: THP-1, incubation time: 4 h
# 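Also: competitive profiling in live THP-1 cells: cysteine peptides tagged with an iodoacetamide desthiobiotin (IA-DTB) probe, intensity after compound treatment relative to DMSO-treated cells.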
# UniProt Q9BWH6, sequence (Q9BWH6 whole entry): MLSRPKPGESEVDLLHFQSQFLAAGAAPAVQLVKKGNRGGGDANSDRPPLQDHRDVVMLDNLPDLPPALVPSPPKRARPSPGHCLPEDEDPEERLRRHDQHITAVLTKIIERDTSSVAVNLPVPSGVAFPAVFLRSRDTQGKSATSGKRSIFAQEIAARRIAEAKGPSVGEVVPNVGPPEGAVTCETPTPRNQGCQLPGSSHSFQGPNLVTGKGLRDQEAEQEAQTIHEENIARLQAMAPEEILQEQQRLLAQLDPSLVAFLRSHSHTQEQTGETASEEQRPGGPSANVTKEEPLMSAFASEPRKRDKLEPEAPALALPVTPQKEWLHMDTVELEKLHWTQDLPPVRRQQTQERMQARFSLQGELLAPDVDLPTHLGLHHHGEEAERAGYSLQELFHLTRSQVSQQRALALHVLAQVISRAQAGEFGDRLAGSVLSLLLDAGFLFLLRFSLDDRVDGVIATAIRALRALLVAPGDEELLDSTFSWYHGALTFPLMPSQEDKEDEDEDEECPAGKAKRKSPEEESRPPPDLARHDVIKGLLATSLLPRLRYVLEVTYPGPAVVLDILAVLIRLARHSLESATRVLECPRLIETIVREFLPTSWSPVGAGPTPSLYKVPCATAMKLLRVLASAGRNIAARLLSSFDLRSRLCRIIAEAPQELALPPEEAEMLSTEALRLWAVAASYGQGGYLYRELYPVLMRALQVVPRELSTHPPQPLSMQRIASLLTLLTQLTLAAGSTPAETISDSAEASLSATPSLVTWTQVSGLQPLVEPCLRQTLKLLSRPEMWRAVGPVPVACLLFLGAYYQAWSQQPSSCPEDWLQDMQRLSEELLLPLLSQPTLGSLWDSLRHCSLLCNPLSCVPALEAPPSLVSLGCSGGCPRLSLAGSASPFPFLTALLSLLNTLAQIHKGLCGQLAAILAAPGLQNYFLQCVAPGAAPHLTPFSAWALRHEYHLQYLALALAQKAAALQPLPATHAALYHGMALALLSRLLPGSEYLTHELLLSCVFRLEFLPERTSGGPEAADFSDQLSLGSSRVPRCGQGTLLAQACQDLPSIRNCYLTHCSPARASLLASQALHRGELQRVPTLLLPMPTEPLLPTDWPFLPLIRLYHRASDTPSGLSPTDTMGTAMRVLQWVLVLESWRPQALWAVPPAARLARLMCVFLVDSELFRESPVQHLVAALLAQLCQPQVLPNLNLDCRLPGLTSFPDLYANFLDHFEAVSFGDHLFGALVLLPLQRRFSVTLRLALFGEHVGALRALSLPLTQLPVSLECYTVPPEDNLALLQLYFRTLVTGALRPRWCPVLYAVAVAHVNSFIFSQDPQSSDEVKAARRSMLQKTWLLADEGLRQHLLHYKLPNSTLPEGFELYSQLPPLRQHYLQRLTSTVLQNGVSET
# UniProt Q01826, sequence (Q01826 whole entry, looked up): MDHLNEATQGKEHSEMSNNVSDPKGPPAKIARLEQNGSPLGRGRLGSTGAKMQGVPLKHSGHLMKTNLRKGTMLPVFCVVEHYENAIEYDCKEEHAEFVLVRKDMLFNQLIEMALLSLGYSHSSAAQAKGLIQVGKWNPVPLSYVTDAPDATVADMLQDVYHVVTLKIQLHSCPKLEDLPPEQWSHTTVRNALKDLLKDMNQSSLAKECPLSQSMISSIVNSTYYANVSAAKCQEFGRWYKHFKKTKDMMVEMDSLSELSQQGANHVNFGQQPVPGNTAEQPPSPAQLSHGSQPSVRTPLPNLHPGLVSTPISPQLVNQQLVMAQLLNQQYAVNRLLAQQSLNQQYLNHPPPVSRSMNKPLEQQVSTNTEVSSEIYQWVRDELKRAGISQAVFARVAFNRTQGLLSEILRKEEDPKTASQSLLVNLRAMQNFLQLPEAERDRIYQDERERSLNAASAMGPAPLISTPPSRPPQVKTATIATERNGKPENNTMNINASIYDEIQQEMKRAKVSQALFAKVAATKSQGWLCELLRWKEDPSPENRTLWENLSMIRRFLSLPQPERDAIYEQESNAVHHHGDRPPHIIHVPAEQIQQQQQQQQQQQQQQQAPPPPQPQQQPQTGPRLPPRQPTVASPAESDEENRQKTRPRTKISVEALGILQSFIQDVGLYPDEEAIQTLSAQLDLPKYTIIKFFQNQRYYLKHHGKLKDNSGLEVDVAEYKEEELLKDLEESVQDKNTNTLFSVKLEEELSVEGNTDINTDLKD
# UniProt Q9H4A4, sequence (Q9H4A4 whole entry, looked up): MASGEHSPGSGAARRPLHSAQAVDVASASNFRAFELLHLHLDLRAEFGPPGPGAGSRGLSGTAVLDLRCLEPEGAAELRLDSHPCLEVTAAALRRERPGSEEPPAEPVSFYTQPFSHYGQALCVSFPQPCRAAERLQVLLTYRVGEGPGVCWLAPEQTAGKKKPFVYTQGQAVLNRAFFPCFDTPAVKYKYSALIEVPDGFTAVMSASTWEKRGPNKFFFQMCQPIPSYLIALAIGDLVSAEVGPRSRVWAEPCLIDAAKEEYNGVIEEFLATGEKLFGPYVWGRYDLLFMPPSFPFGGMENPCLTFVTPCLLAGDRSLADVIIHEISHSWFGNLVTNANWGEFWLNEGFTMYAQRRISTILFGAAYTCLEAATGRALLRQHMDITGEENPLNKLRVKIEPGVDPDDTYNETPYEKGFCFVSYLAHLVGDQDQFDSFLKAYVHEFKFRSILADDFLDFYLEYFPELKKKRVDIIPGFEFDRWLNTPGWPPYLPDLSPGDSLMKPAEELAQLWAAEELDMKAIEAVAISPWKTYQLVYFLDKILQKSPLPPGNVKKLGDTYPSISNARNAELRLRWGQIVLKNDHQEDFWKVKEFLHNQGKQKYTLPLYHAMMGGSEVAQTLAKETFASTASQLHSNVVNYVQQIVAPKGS
# UniProt O75182, sequence (O75182 whole entry): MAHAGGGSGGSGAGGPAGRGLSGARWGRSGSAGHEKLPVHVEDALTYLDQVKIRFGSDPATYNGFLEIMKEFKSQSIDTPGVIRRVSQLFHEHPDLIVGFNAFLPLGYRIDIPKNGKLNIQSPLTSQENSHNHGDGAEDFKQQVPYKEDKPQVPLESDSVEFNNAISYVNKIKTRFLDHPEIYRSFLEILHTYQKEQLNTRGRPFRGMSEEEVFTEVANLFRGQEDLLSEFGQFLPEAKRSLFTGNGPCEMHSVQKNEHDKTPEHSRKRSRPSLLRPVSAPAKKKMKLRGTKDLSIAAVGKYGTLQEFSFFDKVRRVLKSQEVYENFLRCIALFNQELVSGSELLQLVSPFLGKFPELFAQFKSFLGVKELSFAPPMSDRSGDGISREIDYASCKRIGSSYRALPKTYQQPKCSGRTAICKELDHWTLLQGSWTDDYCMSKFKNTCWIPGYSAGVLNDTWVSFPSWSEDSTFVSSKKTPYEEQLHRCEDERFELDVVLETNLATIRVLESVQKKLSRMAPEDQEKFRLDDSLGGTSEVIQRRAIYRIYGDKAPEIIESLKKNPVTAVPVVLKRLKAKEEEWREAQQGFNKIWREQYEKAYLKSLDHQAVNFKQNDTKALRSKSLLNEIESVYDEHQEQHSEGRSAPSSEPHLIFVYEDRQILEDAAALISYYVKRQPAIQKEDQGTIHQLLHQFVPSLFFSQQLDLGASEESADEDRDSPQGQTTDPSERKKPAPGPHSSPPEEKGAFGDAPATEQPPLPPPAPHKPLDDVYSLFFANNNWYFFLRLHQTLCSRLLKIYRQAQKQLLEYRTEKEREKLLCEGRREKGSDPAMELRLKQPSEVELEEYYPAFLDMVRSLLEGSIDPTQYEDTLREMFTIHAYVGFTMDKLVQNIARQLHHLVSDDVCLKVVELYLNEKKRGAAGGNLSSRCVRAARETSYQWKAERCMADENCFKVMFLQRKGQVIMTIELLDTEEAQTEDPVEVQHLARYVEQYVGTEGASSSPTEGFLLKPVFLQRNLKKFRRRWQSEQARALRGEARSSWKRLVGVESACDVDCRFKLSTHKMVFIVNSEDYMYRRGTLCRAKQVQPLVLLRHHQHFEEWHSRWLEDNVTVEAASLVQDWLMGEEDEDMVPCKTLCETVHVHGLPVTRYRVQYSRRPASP
# UniProt P03973, sequence (P03973 whole entry): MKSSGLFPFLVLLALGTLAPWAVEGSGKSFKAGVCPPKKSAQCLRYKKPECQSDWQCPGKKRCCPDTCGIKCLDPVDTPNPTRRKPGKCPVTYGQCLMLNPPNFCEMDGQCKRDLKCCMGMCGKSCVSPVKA
# UniProt Q92854, sequence (Q92854 whole entry, looked up): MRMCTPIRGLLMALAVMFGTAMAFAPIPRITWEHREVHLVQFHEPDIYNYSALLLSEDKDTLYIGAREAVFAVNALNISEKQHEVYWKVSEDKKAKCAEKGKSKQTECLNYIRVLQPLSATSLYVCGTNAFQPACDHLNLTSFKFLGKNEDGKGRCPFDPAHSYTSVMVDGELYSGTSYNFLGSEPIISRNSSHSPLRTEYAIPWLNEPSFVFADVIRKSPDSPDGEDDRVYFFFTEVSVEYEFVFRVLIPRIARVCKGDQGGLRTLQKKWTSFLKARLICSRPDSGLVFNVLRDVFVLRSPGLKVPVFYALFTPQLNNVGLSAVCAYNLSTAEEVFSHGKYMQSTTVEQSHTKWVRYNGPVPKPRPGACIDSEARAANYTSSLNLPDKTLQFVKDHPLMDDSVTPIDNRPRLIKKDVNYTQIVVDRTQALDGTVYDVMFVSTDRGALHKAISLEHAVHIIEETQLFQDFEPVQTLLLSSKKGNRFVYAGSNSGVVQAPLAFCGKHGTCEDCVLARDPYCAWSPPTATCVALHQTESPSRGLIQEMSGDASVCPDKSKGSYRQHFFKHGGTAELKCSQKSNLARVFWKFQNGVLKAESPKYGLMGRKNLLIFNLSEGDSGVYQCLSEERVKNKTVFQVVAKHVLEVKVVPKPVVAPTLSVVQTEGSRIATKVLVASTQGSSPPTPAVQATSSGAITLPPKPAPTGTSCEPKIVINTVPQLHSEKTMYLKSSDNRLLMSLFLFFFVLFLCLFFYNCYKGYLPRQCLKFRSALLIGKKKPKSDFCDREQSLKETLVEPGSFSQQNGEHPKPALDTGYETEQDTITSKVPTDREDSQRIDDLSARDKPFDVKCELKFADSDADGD
Target,probe-labelled cysteine peptide fold change (10 µM),probe-labelled cysteine peptide fold change (50 µM)
RPS8_P62241_182_LLACIASRPGQCGR (UniProt P62241),-0.207,-0.296
SAP30BP_Q9UHR5_127_CSNHLQDK (UniProt Q9UHR5),-0.0884,-0.31
RPAP1_Q9BWH6_185_GPSVGEVVPNVGPPEGAVTCETPTPR (UniProt Q9BWH6),0.902,1.33
SEPT5_Q99719_278_LYPWGIVEVENQAHCDFVK (UniProt Q99719),0.194,0.135
RNPEP_Q9H4A4_69_CLEPEGAAELR (UniProt Q9H4A4),0.063,0.0983
RNH1_P13489_30_WAELLPLLQQCQVVR (UniProt P13489),0.0863,0.0624
SATB1_Q01826_91_GTMLPVFCVVEHYENAIEYDCKEEHAEFVLVR (UniProt Q01826),-0.0836,-0.32
SEMA4A_Q9H3S1_547_GNPEWACASGPMSR (UniProt Q9H3S1),-0.0882,-0.865
SLPI_P03973_51+57_YKKPECQSDWQCPGK (UniProt P03973),-0.847,-1.07
RNF14_Q9UBS8_350_LTYHGVSPCK (UniProt Q9UBS8),-0.0421,-0.206
RPL11_P62913_150_TGCIGAK (UniProt P62913),-0.0968,-0.152
SIN3B_O75182_1138_TLCETVHVHGLPVTR (UniProt O75182),-0.165,0.0678
RPUSD2_Q8IZ73_246_LLAENEDVVVVDKPSSIPVHPCGR (UniProt Q8IZ73),-0.561,-1.57
RPS6_P62753_12_KLNISFPATGCQK (UniProt P62753),0.00268,1.18
SEC63_Q9UGP8_671_EQTLISMPYHVCTLK (UniProt Q9UGP8),0.235,0.336
SAP30_O75446_184_AQLVEIVGCHFR (UniProt O75446),0.0105,-0.181
RPL7A_P62424_182_MGVPYCIIK (UniProt P62424),0.17,-0.0867
SEMA4D_Q92854_370_PRPGACIDSEAR (UniProt Q92854),-0.224,-1.22
